# Reference: PubChem BioAssay (EPA / NIEHS)
# The source made the active and inactive calls. The calls were made as follows: active = hit-call score of the fitted dose curve at least 0.9, where 1 is the maximum; inactive = score below 0.9.
# Assays:
# [1] = read-out: Interleukin-1 alpha (IL1a), IL1A (gene 3552); test: BSK_KF3CT_IL1a: BioMAP Diversity Plus: KF3CT Assay for Interleukin-1 alpha (IL1a) Biomarker Activity (AID 2283070); settings: primary human keratinocytes with fibroblasts; actives raise or lower the signal
# Summary of the method: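 IL-1a was detected by ELISA 24 h after chemical treatment of a co-culture of human skin keratinocytes and foreskin fibroblasts. Gain or loss of signal was fitted against the DMSO baseline.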
# [2] = read-out: Transforming growth factor beta 1 (TGFb1), TGFB1 (gene 7040); test: BSK_KF3CT_TGFb1: BioMAP Diversity Plus: KF3CT Assay for Transforming growth factor beta 1 (TGFb1) Biomarker Activity (AID 2283072); settings: primary human keratinocytes with fibroblasts; actives raise or lower the signal
# Summary of the method: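 Read-out: ELISA for TGF-b1 in keratinocyte/foreskin fibroblast human skin co-culture, 24 h after dosing; bidirectional curve fit vs DMSO baseline; gain or loss of signal scored.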
# [3] = read-out: Matrix Metallopeptidase 9 (MMP9), MMP9 (gene 4318); test: BSK_KF3CT_MMP9: BioMAP Diversity Plus: KF3CT Assay for Matrix Metallopeptidase 9 (MMP9) Biomarker Activity (AID 2283074); settings: primary human keratinocytes with fibroblasts; actives raise or lower the signal;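 as to AC50: MMP9 protein level quantified by ELISA in the co-culture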
# Summary of the method: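 MMP-9 quantified by ELISA after 24 h chemical treatment of primary human skin keratinocyte/fibroblast co-cultures; gain or loss fitted against DMSO, with parallel SRB staining (0.1% SRB, 560 nm) for overt cytotoxicity.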
# [4] = read-out: urokinase plasminogen activator (uPA), PLAU (gene 5328); test: BSK_KF3CT_uPA: BioMAP Diversity Plus: KF3CT Assay for urokinase plasminogen activator (uPA) Biomarker Activity (AID 2283075); settings: primary human keratinocytes with fibroblasts; actives raise or lower the signal
# Summary of the method: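 ELISA read-out of uPA 24 h after dosing human skin keratinocytes co-cultured with foreskin fibroblasts. Signal change fitted both ways relative to DMSO; sulforhodamine B on parallel cultures marks overt cytotoxicity.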
# [5] = read-out: E-selectin (Homo sapiens) (UniProt P16581); test: BSK_LPS_Eselectin: BioMAP Diversity Plus: LPS Assay for Eselectin Biomarker Activity (AID 2283077); settings: primary human HUVEC with PBMC; actives raise or lower the signal
# Summary of the method: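 ELISA readout of E-selectin, 24 h post-dose, HUVEC + PBMC co-culture (LPS system). Gain or loss of signal vs DMSO baseline, bidirectional fit.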
# [6] = BSK_LPS_SRB: Viability Assessment in the BioMAP Diversity Plus: LPS Assay (AID 2283079); settings: primary human HUVEC with PBMC;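 also: total protein by sulforhodamine B absorbance as a cytotoxicity measure; measured one day after compound addition; fitted in both directions against DMSO so loss or gain of signal counts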
# Summary of the method: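 HUVEC + PBMC co-culture, LPS-stimulated; compound 24 h. 10% TCA fix, 0.1% SRB stain, A560. Bidirectional fit vs DMSO.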
# [7] = read-out: Monocyte Chemoattractant Protein-1 (MCP1), CCL2 (gene 6347); test: BSK_LPS_MCP1: BioMAP Diversity Plus: LPS Assay for Monocyte Chemoattractant Protein-1 (MCP1) Biomarker Activity (AID 2283081); settings: primary human HUVEC with PBMC; actives raise or lower the signal;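 as to AC50: secreted MCP-1 protein quantified by ELISA in culture supernatant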
# Summary of the method: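 ELISA read-out of MCP-1 after 24 h chemical dosing of a human umbilical vein endothelial cell/peripheral blood mononuclear cell co-culture stimulated with LPS. Gain or loss of signal fitted relative to DMSO controls.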
# [8] = read-out: Macrophage colony-stimulating factor (MCSF), CSF1 (gene 1435); test: BSK_LPS_MCSF: BioMAP Diversity Plus: LPS Assay for Macrophage colony-stimulating factor (MCSF) Biomarker Activity (AID 2283083); settings: primary human HUVEC with PBMC; actives raise or lower the signal
# Summary of the method: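 HUVEC + PBMC co-culture (human primary), 24 h post-dose; M-CSF by ELISA; gain/loss of signal fitted bidirectionally vs DMSO baseline.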
# [9] = read-out: Tissue Factor, F3 (gene 2152); test: BSK_LPS_TissueFactor: BioMAP Diversity Plus: LPS Assay for Tissue Factor Biomarker Activity (AID 2283084); settings: primary human HUVEC with PBMC; actives raise or lower the signal
# Summary of the method: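 HUVEC/PBMC co-culture, LPS-activated; CD142 ELISA read 24 h post-dose; bidirectional curve fit vs DMSO negative control.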
# [10] = read-out: Tumor necrosis factor (Homo sapiens) (UniProt P01375); test: BSK_LPS_TNFa: BioMAP Diversity Plus: LPS Assay for Tumour Necrosis Factor alpha (TNFa) Biomarker Activity (AID 2283085); settings: primary human HUVEC with PBMC; actives raise or lower the signal;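 as to AC50: TNFa protein level quantified by ELISA in the co-culture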
# Summary of the method: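 HUVEC/PBMC co-culture, LPS-stimulated; 24 h post-dose; TNFa by ELISA; gain or loss of signal fitted bidirectionally vs DMSO baseline.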
# [11] = read-out: Vascular cell adhesion molecule 1 (VCAM1), VCAM1 (gene 7412); test: BSK_LPS_VCAM1: BioMAP Diversity Plus: LPS Assay for Vascular cell adhesion molecule 1 (VCAM1) Biomarker Activity (AID 2283086); settings: primary human HUVEC with PBMC; actives raise or lower the signal
# Summary of the method: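 ELISA read-out of VCAM-1 at 24 h post-dosing in an LPS-driven HUVEC/PBMC primary human co-culture; gain or loss of signal fitted bidirectionally against DMSO baseline. Cytotoxicity tracked in parallel cultures by SRB total-protein staining.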
# [12] = read-out: CD38, CD38 (gene 952); test: BSK_SAg_CD38: BioMAP Diversity Plus: SAg Assay for CD38 Biomarker Activity (AID 2283087); settings: primary human HUVEC with PBMC; actives raise or lower the signal
# Summary of the method: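 Measures CD38 on a human endothelial/PBMC co-culture driven by SEB and TSST-1, 24 h after compound exposure, using ELISA with fluorescence detection; DMSO defines baseline for bidirectional curve fitting.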
# [13] = read-out: CD40, CD40 (gene 958); test: BSK_SAg_CD40: BioMAP Diversity Plus: SAg Assay for CD40 Biomarker Activity (AID 2283088); settings: primary human HUVEC with PBMC; actives raise or lower the signal
# Summary of the method: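 HUVEC/PBMC co-culture, 24 h post-dose; CD40 by ELISA, fluorescence intensity; bidirectional fit vs DMSO negative control.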
# [14] = read-out: Monocyte Chemoattractant Protein-1 (MCP1), CCL2 (gene 6347); test: BSK_SAg_MCP1: BioMAP Diversity Plus: SAg Assay for Monocyte Chemoattractant Protein-1 (MCP1) Biomarker Activity (AID 2283090); settings: primary human HUVEC with PBMC; actives raise or lower the signal
# Summary of the method: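 Values derive from bidirectional fitting of ELISA-measured MCP1 against DMSO controls. Readings were taken 24 h after dosing human vascular endothelial cells co-cultured with peripheral blood mononuclear cells under superantigen stimulation.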
# [15] = read-out: E-selectin (Homo sapiens) (UniProt P16581); test: BSK_SAg_Eselectin: BioMAP Diversity Plus: SAg Assay for Eselectin Biomarker Activity (AID 2283091); settings: primary human HUVEC with PBMC; actives raise or lower the signal
# Summary of the method: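 E-selectin ELISA readout at 24 h post-dosing in human umbilical vein endothelial cell/PBMC co-culture; gain or loss of signal fitted relative to DMSO baseline.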
# [16] = read-out: Monokine induced gamma interferon (MIG), CXCL9 (gene 4283); test: BSK_SAg_MIG: BioMAP Diversity Plus: SAg Assay for Monokine induced gamma interferon (MIG) Biomarker Activity (AID 2283092); settings: primary human HUVEC with PBMC; actives raise or lower the signal
# Summary of the method: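 Measures CXCL9 protein by ELISA in a human vascular primary-cell co-culture (umbilical vein endothelium with PBMC) 24 h after chemical addition. Activity is scored up or down from the DMSO control.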
# [17] = BSK_SAg_PBMCCytotoxicity: PBMC Cytotoxicity Assessment in the BioMAP Diversity Plus: SAg Assay (AID 2283093); settings: primary human HUVEC with PBMC;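 also: PBMC viability measured as Alamar Blue reduction fluorescence at 546/580 nm; fitted both ways against DMSO so a hit may be loss or gain of signal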;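 as to AC50: PBMC superantigen activated with SEB plus TSST-1 one hour after compound addition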
# Summary of the method: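 Alamar Blue reduction (6 h, ex/em 546/580 nm) read after 90 h culture of PBMC pre-dosed 1 h then stimulated with SEB plus TSST-1, 20 ng/mL each. Gain or loss of signal fitted relative to DMSO.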
# [18] = read-out: Interleukin-8 (IL8), CXCL8 (gene 3576); test: BSK_SAg_IL8: BioMAP Diversity Plus: SAg Assay for Interleukin-8 (IL8) Biomarker Activity (AID 2283094); settings: primary human HUVEC with PBMC; actives raise or lower the signal
# Summary of the method: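 HUVEC/PBMC co-culture, 24 h post-dose; IL-8 by ELISA. Gain or loss of signal fitted bidirectionally vs DMSO baseline.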
# [19] = BSK_SAg_Proliferation: Cell Proliferation Assessment in the BioMAP Diversity Plus: SAg Assay (AID 2283095); settings: primary human HUVEC with PBMC;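 also: relative cell number as total protein by SRB absorbance in sub-confluent culture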
# Summary of the method: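 HUVEC/PBMC co-culture, 96-well. TCA-fixed (10%), 0.1% SRB stain, A560 at 96 h. Protein content used as viability readout; bidirectional fitting vs DMSO control.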
# [20] = BSK_SAg_SRB: Viability Assessment in the BioMAP Diversity Plus: SAg Assay (AID 2283096); settings: primary human HUVEC with PBMC;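 also: cells read one day after compound addition; hits may be either gain or loss of signal compared with DMSO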
# Summary of the method: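 SRB absorbance at 560 nm served as the viability read-out. Cells (HUVEC plus peripheral blood mononuclear cells) were TCA-fixed and stained 24 h post-dosing; activity fitted in both directions against DMSO controls.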
# Sequence of Tumor necrosis factor (Homo sapiens) (P01375 whole entry, looked up): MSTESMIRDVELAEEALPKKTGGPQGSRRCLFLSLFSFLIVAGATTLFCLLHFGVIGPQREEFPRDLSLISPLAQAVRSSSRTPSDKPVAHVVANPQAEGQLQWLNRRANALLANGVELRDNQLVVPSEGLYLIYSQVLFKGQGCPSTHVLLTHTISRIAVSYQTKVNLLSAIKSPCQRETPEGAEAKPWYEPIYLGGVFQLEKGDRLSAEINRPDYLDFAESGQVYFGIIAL
# Sequence of E-selectin (Homo sapiens) (P16581 whole entry, looked up): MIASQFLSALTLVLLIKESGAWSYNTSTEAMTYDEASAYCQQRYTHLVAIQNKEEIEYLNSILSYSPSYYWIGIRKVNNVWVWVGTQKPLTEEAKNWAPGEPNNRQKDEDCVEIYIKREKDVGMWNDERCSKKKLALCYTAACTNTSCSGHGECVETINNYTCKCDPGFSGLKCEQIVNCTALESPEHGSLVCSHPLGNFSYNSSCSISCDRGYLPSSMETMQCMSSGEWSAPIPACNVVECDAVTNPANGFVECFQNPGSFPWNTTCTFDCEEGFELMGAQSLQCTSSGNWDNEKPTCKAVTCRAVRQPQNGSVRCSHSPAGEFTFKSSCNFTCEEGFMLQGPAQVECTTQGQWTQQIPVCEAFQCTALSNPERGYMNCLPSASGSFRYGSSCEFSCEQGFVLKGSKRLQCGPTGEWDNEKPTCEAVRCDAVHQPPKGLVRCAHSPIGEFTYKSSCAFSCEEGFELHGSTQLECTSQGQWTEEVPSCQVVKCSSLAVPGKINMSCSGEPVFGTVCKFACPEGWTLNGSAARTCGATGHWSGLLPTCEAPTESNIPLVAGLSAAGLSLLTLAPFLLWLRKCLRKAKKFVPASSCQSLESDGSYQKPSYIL
structure (smiles),measurement,setting,value
c1ccc(Nc2ccc3ccccc3c2)cc1,AC50,[1],24.2 µM (active)
same,AC50,[2],26.6 µM (active)
same,AC50,[3],28.3 µM (active)
same,AC50,[4],30.7 µM (active)
same,outcome,[5],inactive
same,outcome,[6],inactive
same,outcome,[7],inactive
same,outcome,[8],inactive
same,outcome,[9],inactive
same,outcome,[10],inactive
same,outcome,[11],inactive
same,outcome,[12],inactive
same,outcome,[13],inactive
same,outcome,[14],inactive
same,outcome,[15],inactive
same,outcome,[16],inactive
same,outcome,[17],inactive
same,outcome,[18],inactive
same,outcome,[19],inactive
same,outcome,[20],inactive
O=[N+]([O-])C=Cc1ccccc1,AC50,[1],5.78 µM (active)
same,AC50,[2],3.05 µM (active)
same,AC50,[3],3.08 µM (active)
same,AC50,[4],10.2 µM (active)
same,AC50,[5],15.3 µM (active)
same,AC50,[6],11 µM (active)
same,AC50,[7],10.3 µM (active)
same,AC50,[8],10.8 µM (active)
same,AC50,[9],10.7 µM (active)
same,AC50,[10],9.91 µM (active)
same,AC50,[11],8.21 µM (active)
same,AC50,[12],24.9 µM (active)
same,AC50,[13],20 µM (active)
same,AC50,[14],20 µM (active)
same,AC50,[15],20 µM (active)
same,AC50,[16],20 µM (active)
same,AC50,[17],13 µM (active)
same,AC50,[18],11.3 µM (active)
same,AC50,[19],3.07 µM (active)
same,AC50,[20],12.6 µM (active)
COCC(=O)N(c1c(C)cccc1C)N1CCOC1=O,outcome,[1],inactive
same,outcome,[2],inactive
same,outcome,[3],inactive
same,outcome,[4],inactive
same,outcome,[5],inactive
same,outcome,[6],inactive
same,outcome,[7],inactive
same,outcome,[8],inactive
same,outcome,[9],inactive
same,outcome,[10],inactive
same,outcome,[11],inactive
same,outcome,[12],inactive
same,outcome,[13],inactive
same,outcome,[14],inactive
same,outcome,[15],inactive
same,outcome,[16],inactive
same,outcome,[17],inactive
same,outcome,[18],inactive
same,outcome,[19],inactive
same,outcome,[20],inactive
Nc1ccc(-c2ccc(N)c(N)c2)cc1N,AC50,[1],15.8 µM (active)
same,AC50,[2],26.6 µM (active)
same,AC50,[3],16.1 µM (active)
same,outcome,[4],inactive
same,outcome,[5],inactive
same,outcome,[6],inactive
same,outcome,[7],inactive
same,outcome,[8],inactive
same,outcome,[9],inactive
same,outcome,[10],inactive
same,AC50,[11],20 µM (active)
same,outcome,[12],inactive
same,outcome,[13],inactive
same,outcome,[14],inactive
same,AC50,[15],11.7 µM (active)
same,outcome,[16],inactive
same,outcome,[17],inactive
same,outcome,[18],inactive
same,outcome,[19],inactive
same,outcome,[20],inactive
CC(C)(C)C(=O)CCl,outcome,[1],inactive
same,outcome,[2],inactive
same,outcome,[3],inactive
same,outcome,[4],inactive
same,outcome,[5],inactive
same,outcome,[6],inactive
same,outcome,[7],inactive
same,AC50,[8],30.4 µM (active)
same,outcome,[9],inactive
same,outcome,[10],inactive
same,AC50,[11],24.3 µM (active)
same,AC50,[12],27 µM (active)
same,outcome,[13],inactive
same,outcome,[14],inactive
same,AC50,[15],20 µM (active)
same,outcome,[16],inactive
same,AC50,[17],9.22 µM (active)
same,outcome,[18],inactive
same,AC50,[19],23.1 µM (active)
same,outcome,[20],inactive
O=C1C(Cl)=C(Cl)C(=O)C(Cl)=C1Cl,AC50,[1],20.1 µM (active)
same,AC50,[2],20 µM (active)
same,AC50,[3],13.5 µM (active)
same,AC50,[4],28.5 µM (active)
same,AC50,[5],30.2 µM (active)
same,AC50,[6],32.2 µM (active)
same,AC50,[7],30.8 µM (active)
same,AC50,[8],25.2 µM (active)
same,AC50,[9],30.1 µM (active)
same,AC50,[10],30.9 µM (active)
same,AC50,[11],16.2 µM (active)
same,AC50,[12],28.5 µM (active)
same,AC50,[13],25.3 µM (active)
same,AC50,[14],37.9 µM (active)
same,AC50,[15],25.9 µM (active)
same,AC50,[16],36.2 µM (active)
same,AC50,[17],15.1 µM (active)
same,AC50,[18],28 µM (active)
same,AC50,[19],7.77 µM (active)
same,AC50,[20],30.9 µM (active)
